Measurements as given in PubChem BioAssay (NCI).
Values joined by “and” are separate entries in the source; they are usually repeats but may differ in a detail not shown here. Equal entries are not always repeated. The panel holds about 83,000 compounds, 20% with a hit somewhere; the sample as a whole holds those more often.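 Each cell line was grown in a 96-well plate and treated with one concentration of compound for 48 hours. Values below 10 were considered active.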 Active and inactive are the calls of the source.

The compounds below were run on MDA-MB-468 breast (assay: NCI-60 one-dose screen, 48 h (100 = growth as untreated, 0 = no growth, -100 = all killed)). Conditions: 10 µM unless noted.
For `COc1ccc(OC)c(/C=C/[C@H]2O[C@@H](C)[C@H](O)[C@@H]2O)c1`, the growth was 114% (inactive). For `Oc1c(C(Nc2ccccc2Br)c2ccccc2)ccc2cccnc12` (centres undefined), the growth was -4% (active). For `CCN1C(=O)N(CC)C2C1NN=c1s/c(=C\c3ccc[nH]3)c(=O)n12` (centres undefined), the growth was 5.56% (active). In the case of `CCOc1ccc(-n2nc(C(=O)NCc3ccccc3OC)nc2-c2cc(OC)c(OC)c(OC)c2)cc1`, the growth is reported as 72.4% (inactive). For `O=C(/C=C/c1ccccn1)c1ccccc1O`, the growth was 41.6% (inactive) and 70.3% (inactive). For `O=C(Nc1cccc(Cl)c1)Nc1ncc(CCNc2ncnc3ccsc23)s1`, the growth was 6.87% (active). In the case of `Cc1ccc(/C=C2\C(=O)N(C)c3ccc(S(=O)(=O)Nc4ccc(C(C)(C)C)cc4)cc32)s1`, the growth is reported as 41.8% (inactive). `CC(C)(C)c1ccc(C(=O)Nc2sc3cc(O)ccc3c2C(N)=O)cc1` was tested, and the growth was 46.8% (inactive). In the case of `O=C(Cc1ccc(F)c(Cl)c1)Nc1cc(C2(C(F)(F)F)CC2)nn1CC1CCCCC1`, the growth is reported as -13.1% (active). In the case of `C=C[Si](OC(C)=O)(OC(C)=O)OC(C)=O`, the growth is reported as 109% (inactive). With `OC(CNC1CCCCC1)Cn1c2ccc(I)cc2c2cc(I)ccc21` (centres undefined) the growth was 67.4% (inactive). With `Fc1ccc(-c2cc3nc(C(Cl)Cl)nc(-c4cccs4)n3n2)cc1` the growth was -46.8% (active). `Cc1nc2sc(C(=O)Nc3ccccc3Cl)c(N)c2cc1C(C)O` (centres undefined) was tested, and the growth was 70.1% (inactive). For `COc1ccc(NC(=O)c2sc3c(=O)[nH]c(C(F)(F)F)nc3c2C)cc1`, the growth was 131% (inactive). `Cc1ccnc(Nc2nc3ccccc3[nH]2)n1` was tested, and the growth was 119% (inactive). In the case of `CCCCCCCC(C)NCCO` (centres undefined), the growth is reported as 104% (inactive). In the case of `CC(C)(O)Cn1cc(-c2ccc3nc(OC4CC4)ccc3c2)c2c(N)ncnc21`, the growth is reported as 89.1% (inactive) and 50.9% (inactive). In the case of `NNC(=O)Oc1c(Cl)cc(Cl)cc1[N+](=O)[O-]`, the growth is reported as 112% (inactive). For `COc1cc(-c2nc3cc(Cl)c(Cl)cc3[nH]2)ccc1OCC(=O)N=Nc1c(O)[nH]c2ccccc12`, the growth was -86.3% (active). For `Fc1cccc(Cl)c1/C=N/Nc1nc(N/N=C/c2c(F)cccc2Cl)nc(N2CCCCC2)n1`, the growth was -14.2% (active). `O=c1[nH]c2ccccc2cc1-c1nnc(Cc2ccccc2)o1` was tested, and the growth was 53.9% (inactive). `Nc1cc2c(cc1Cl)-c1ccc([N+](=O)[O-])cc1/C2=N\O` was tested, and the growth was 77.7% (inactive). In the case of `COc1ccc2nc3cc(Cl)ccc3c(Nc3cc(CN4CCCC4)c(O)c(CN4CCCC4)c3)c2n1`, the growth is reported as -53.3% (active). For `COc1ccc(Cn2c(C(N)=O)cc3c2-c2nc(N)ncc2CCC3)cc1`, the growth was 82.1% (inactive). For `Cn1cc(-c2nc(-c3c[nH]c4c(Cl)nccc34)cs2)c2ccccc21`, the growth was 8.74% (active). For `Cc1ccc(C(c2c(O)c3cc(Br)ccc3[nH]c2=O)c2c(O)c3cc(Br)ccc3[nH]c2=O)cc1`, the growth was 94.7% (inactive). `O=C1NCC(c2cc3ccccc3[nH]c2=O)Nc2ccccc21` (centres undefined) was tested, and the growth was 97.5% (inactive). In the case of `O=C(NNc1nccc(Nc2ccc(S(=O)(=O)Nc3ccncc3)cc2)n1)c1ccccc1`, the growth is reported as 116% (inactive). In the case of `CCCn1c(=S)sc2c1nc(C)n1c(Nc3ccccc3)nnc21`, the growth is reported as 51.5% (inactive). For `Clc1nc(Cl)c2ncn(-c3ccccc3)c2n1`, the growth was 3.71% (active). For `COc1cc(/C=N/Nc2ccccc2F)cc(OC)c1OC`, the growth was 97% (inactive). With `Cc1cc(F)ccc1S(=O)(=O)Nc1cc(-c2c(O)ccc3ccccc23)c(O)c2ccccc12` the growth was -1.51% (active). With `Nc1nc2c(s1)CCc1c-2c(Br)n(Cc2ccccc2)c1Br` the growth was 33.4% (inactive). In the case of `CCCSc1nc(N)nc2nc[nH]c12`, the growth is reported as 113% (inactive). In the case of `Cc1ccc(S(=O)(=O)OCCN(CCOS(=O)(=O)c2ccc(C)cc2)c2c[nH]c(=O)[nH]c2=O)cc1`, the growth is reported as 98.5% (inactive). With `COc1ccc2[nH]c(O)c(N=NC(=O)c3oc4ccccc4c3C)c2c1` the growth was 19.9% (inactive). In the case of `CCCCCCNC(=O)Oc1ccc(/C(=C(/C)Cc2ccc(OC)cc2)c2ccc(OCCN(C)C)cc2)cc1`, the growth is reported as 62.9% (inactive). For `O=C(/C=C\c1ccnc2ccccc12)c1ccc([N+](=O)[O-])cc1`, the growth was 57.5% (inactive). With `O=C(O)c1cn(C2CC2)c2cc(N3CCN(Cc4nnc(Nc5ccccc5)o4)CC3)c(F)cc2c1=O` the growth was 114% (inactive).
